# Compounds without any hit were thinned out: in the full panel of roughly 83,000, 20% have a hit.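 Treatment: one concentration, 48 hours, 96-well format. Scoring: percent growth, with anything below 10 considered active.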 A number with no mark means an inactive call. Calls of active or inactive are those of the source.
# Legend:
# Assay in all cases: NCI-60 one-dose screen, 48 h (100 = growth as untreated, 0 = no growth, -100 = all killed)
# Settings in all cases: 10 µM unless noted
# T-47D breast = system: T-47D breast
# BT-549 breast = system: BT-549 breast
# MDA-MB-435 melanoma = system: MDA-MB-435 melanoma
# SW-620 colon = system: SW-620 colon
# MCF7 breast = system: MCF7 breast
# HCT-116 colon = system: HCT-116 colon
# KM12 colon = system: KM12 colon
# HCC-2998 colon = system: HCC-2998 colon
Compound,growth (T-47D breast),growth (BT-549 breast),growth (MDA-MB-435 melanoma),growth (SW-620 colon),growth (MCF7 breast),growth (HCT-116 colon),growth (KM12 colon),growth (HCC-2998 colon) [%]
CCCCCCCCCCCCCCCC(=O)OCC1OC(n2cnc3c(=S)nc(N)[nH]c32)C(OC(=O)CCCCCCCCCCCCCCC)C1OC(=O)CCCCCCCCCCCCCCC (stereo unspecified),41.3%,53%,59.3%,78.6%,35%,32.6%,71%,
CN1C2CCC1/C(=C\c1ccc(Cl)cc1)C1=C2[C@@H](c2ccc(Cl)cc2)C(C#N)=C(N)O1 (stereo partly specified),81.7%,97.5%,91.5%,94.3%,66%,63.7%,95%,
COc1ccc(C(=O)/C=C/c2c(Cl)c3c(c(OC)c2Cl)OCC(=O)N3)cc1,25.1%,-14.8% (active),7.18% (active),17.7%,14.9%,11.4%,15.9%,
CNCCCn1c2c(c3ccc([N+](=O)[O-])cc3c1=O)C(=O)c1cc(OC)cnc1-2,-7.15% (active),-25.6% (active),-76.7% (active),-34.1% (active),0.912% (active),-53.9% (active),-4.18% (active),
COc1ccc(OCC(=O)Nc2ccc(-c3nc4ccccc4s3)cc2C)cc1,30.4%,91.9%,101%,97%,29.9%,74%,107%,
CCCCCCCCSC1=CC(=O)C(OC)=C(OC)C1=O,-76.6% (active),68.8%,7.62% (active),-60.5% (active),13.1%,-49.9% (active),29.5%,
Cc1ccc2c(c1)O/C(=C\c1cccc(OCC(=O)c3ccccc3)c1)C2=O,87.6%,104%,96.5%,102%,74.8%,84.4%,85.3%,130
COc1cccc(NC(=O)c2sc3nc4c(cc3c2N)CN(Cc2ccccc2)CC4)c1,66.1%,65.5%,4.27% (active),54.4%,49.5%,58.1%,48.2%,
CN(C)CCOc1ccc(-c2nc3ccc(-c4nc5ccc(N6CCN(C)CC6)cc5[nH]4)cc3[nH]2)cc1,55.3%,74.2%,61.2%,66.3%,35.5%,48.3%,57.3%,
O=C1c2cccnc2C(=O)c2c1c(C(=O)OCCN1CCCCC1)c1ccccn21,4.01% (active),20.1%,-5.97% (active),-13.6% (active),-43.3% (active),-8.36% (active),8.77% (active),
O=C1Nc2ccccc2/C1=C/C(=N/c1nnc(-c2ccccc2)s1)c1ccccc1,73.7%,66.4%,51.6%,-5.52% (active),36.9%,-51.9% (active),87.7%,
O=C1NC(=O)C(CC(=O)n2c(-c3ccccc3)nc3ccccc32)C(=O)N1,93.5%,101%,106%,104%,92.4%,104%,101%,
CCCCCCCCCCCCCCCC[N+]1(CC)CCCC1,18.6%,-25.8% (active),-60.6% (active),-8.83% (active),-18.2% (active),-46.4% (active),-90.6% (active),
COC(=O)C12C3C(=O)N(c4ccc(OC)cc4)C(=O)C3C(c3cn(-c4ccccc4)nc3C)N1[C@H](c1cn(-c3ccccc3)nc1C)[C@@H]1C(=O)N(c3ccc(OC)cc3)C(=O)[C@@H]12 (stereo partly specified),102%,113%,102%,100%,102%,104%,106%,
O=C1Nc2ccccc2C12CC(c1ccccc1)=NN2 (stereo unspecified),60%,64.4%,-24.9% (active),27.7%,19.1%,29.4%,43.3%,
C=C1CC2(OC1=O)C(=O)Nc1ccccc12 (stereo unspecified),37.3%,75.3%,49.7%,4% (active),16.4%,31.4%,97.3%,
CC/C=C\C[C@H](F)C/C=C1/C(=O)C=C[C@@H]1C/C=C\CCCC(=O)OC,4.66% (active),-2.64% (active),0.0777% (active),14.3%,11.6%,-54.6% (active),-27.7% (active),
CC1(C)OCC2OC3(C(=O)O)OC(C)(C)OC3C2O1 (stereo unspecified),95.4%,105%,104%,109%,112%,106%,100%,102
Brc1cccc(-c2nc(-c3ccc4c(c3)OCCO4)co2)c1,46.6% [25 µM],68.7% [25 µM],-31.9% [25 µM] (active),23% [25 µM],37% [25 µM],31.8% [25 µM],38.5% [25 µM],
Cn1cc(-c2csc(-c3cn(C)c4ncccc34)n2)c2ccccc21,31.8%,22%,-40.1% (active),20.7%,13%,20.5%,23.1%,
COc1cnc2c(c1)C(=O)c1c-2n(CCCN2CCN(C)CC2)c(=O)c2cc([N+](=O)[O-])ccc12,-57.2% (active),-54.6% (active),-93.8% (active),-73% (active),-40.1% (active),-83.8% (active),-29% (active),
CSc1ccc(N=C=C(c2ccccc2)c2ccccc2)cc1,81.9%,88.9%,97.4%,86%,78.5%,89.3%,102%,
NCCN1CCN(c2nccc(-c3ccc4ccccc4c3)n2)CC1,43.1%,82.2%,-26.4% (active),-37.9% (active),51.2%,3.52% (active),48.1%,14
CCN(CC)CCCCNc1ccc(NCCCCN(CC)CC)c2c1C(=O)c1ccccc1C2=O,122%,95.6%,56%,-7.96% (active),79.1%,-58.4% (active),26.9%,
CC1=NNC(=O)C1C (stereo unspecified),104%,284%,104%,98%,104%,84.2%,102%,
O=C(O)c1ccc(=O)[nH]n1,105%,106%,112%,102%,97.2%,106%,123%,
O=[N+]([O-])c1c(F)cccc1Nc1cccc(F)c1,108%,118%,105%,108%,90.3%,99.5%,115%,
COc1ccc(-c2cc(C(=O)N=Nc3c(O)[nH]c4ccccc34)no2)cc1,98%,109%,102%,96.9%,95.1%,100%,101%,
CCCCCC(=O)Oc1ccc(/C(=C(\C)c2ccccc2)c2ccc(OCCN(CC)CC)cc2)cc1,39%,72.7%,70.3%,70.8%,29.6%,50.7%,62%,
